3T3 cytotox: cytotoxic compounds in NIH 3T3 cells; NIH 3T3 viability, CellTiter-Glo ATP luminescence, 48-72 h; Potency, µM (highest dose often 96.7 µM), for inactives: at the top dose activity change, negative = cytotoxicity, most hits filed as inhibitors; hit rate 4.3% among 94,000; note: nearly all actives have a fitted effect of over 55% in size
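ATP-dependent luminescence (CellTiter-Glo) served as the viability signal for NIH 3T3 cells treated with compound for 48 or 72 hr at 37 °C.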
hNpr1 antagonist: human Npr1 receptor antagonism; hit rate 1.6% among 76,000; HEK293 hNpr1 GloSensor cGMP, ANP-stimulated luminescence; Potency, µM (doses to about 46.3 µM), for the others: at the highest dose activity change, negative = inhibition, hits mostly inhibitors; P16066; calls by dose curve; note: nearly all actives have a fitted effect of over 60% in size
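Compound pre-incubated 30 min at room temperature on GloSensor-loaded HEK293 cells stably carrying hNpr1 and the pGS-40F cGMP biosensor. Stimulation uses hNppA at 0.1 nM final; luminescence is taken at baseline and 20 min post-agonist.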
Luciferase inh: inhibitors of firefly (Photinus pyralis) luciferase | P08659 | purified P. pyralis luciferase, luminescence, biochemical | Potency, µM (doses to about 115 µM), most hits filed as inhibitors | hit rate 2.5% among 76,000; note: nearly all actives have a fitted effect of over 65% in size
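Luminescence read by CCD imager after adding enzyme (10nM final) to wells holding compound, titrated in qHTS. Substrates 10uM each D-luciferin and ATP; buffer 50mM Tris acetate pH 7.5, 10mM Mg acetate, Tween-20, BSA.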
HEK293 tox: HEK 293 cell cytotoxicity; HEK 293 viability, ATP luminescence (CellTiter-Glo), 48-72 h; AID 1345083; Potency, µM (titrated, usually from 115 µM), inactives show at the highest dose activity change, negative = cytotoxicity, hits mostly inhibitors; hit rate 6.6% among 94,000; note: nearly all actives have a fitted effect of over 60% in size
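CellTiter-Glo luminescence (cellular ATP) was read after 48 or 72 hr of compound exposure at 37 degree Celsius. Cells were HEK 293 plated at 250 cells/well.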
* hit, by the source's call; i = inactive; ? = inconclusive; . = not tested or not shown; [ ] = dose if it differs, or a comment. An excerpt weighted towards active compounds, which were near 11% of everything screened. Unless noted, calls come from the whole dose curve; as a rule, active = well fitted curve in the direction sought with a large enough effect; inconclusive = small, poorly fitted or top-dose-only effect, or another doubt; inactive = no such curve, though single readings can be large; an effect the other way counts as inactive or inconclusive. % is set by controls: 0 for no effect and ±100 for the full control effect; potency is the fitted concentration of half-maximal effect.

SMILES	3T3 cytotox	hNpr1 antagonist	Luciferase inh	HEK293 tox
Cc1csc(NC(=O)c2nc3c(o2)CCN(CC2CCCC2)CC3)n1	?	-3%[70.6 µM]	28µM*	?
NC(=O)c1cccc(-c2cc(-c3ccncc3)c3cncn3c2)c1	35µM*	2%[70.6 µM]	i	?
O=C(NC[C@H]1O[C@H](Cc2cc(COc3ccccc3)on2)CC[C@@H]1O)Nc1cccc(F)c1	?	-12%	i	?
Cc1cc(C)cc(-c2ccccc2CN)c1	?	.	.	112µM*
CN1C[C@@H](NC(=O)c2ccc(F)cc2)C[C@H]1c1nc(-c2ccc3c(c2)OCO3)no1	?	-8%[70.6 µM]	i	79µM*
CC(C)N1C[C@@H]2C[C@H]1C(=O)N(Cc1ccccc1)c1ccccc1O2	50µM*	-22%[70.6 µM]	i	?
O=C(NCc1ccncc1)c1ccc(-c2ccc(N3CCCCC3)nc2)cc1	-29%	-4%	?	?
O=C1CCN(C(=O)C2(c3ccccc3)CC2)CCCC(C(=O)NCc2ccccc2)CCN1 (stereo unspecified)	i	2%	i	2%
COc1ccc(-c2cc3c(=O)n(CCNC(=O)c4sccc4C)ccn3n2)cc1	-18%	-13%	4.5µM*	?
Cc1ccc(NC(=O)c2cn3cc(-c4ccccc4)sc3n2)cc1	-30%[138 µM]	.	.	-21%[172 µM]
CCN1c2cc(C(=O)Nc3ccc(C(C)C)cc3)ccc2C(=O)N2CCCCCC21 (stereo unspecified)	22µM*	4%	i	?
Cc1ccc(C(=O)N2CCC3(CC2)C(=NC2CCCCC2)NC(=O)N3c2cc(F)cc(F)c2)cc1	32µM*	.	.	-3%
O=C1OC[C@@H]2CCN(Cc3ccccn3)Cc3ccccc3N12	0%[138 µM]	6%[70.6 µM]	i	2%[172 µM]
CC(C)NC(=O)N1CCCCC1CCn1cc(-c2ccccc2)nn1 (stereo unspecified)	-27%	.	.	-17%
Cc1nn(C)c(C)c1C(=O)N1CC(n2cc(COCC3CC3)nn2)C1	-14%	.	.	-10%
COc1ccc(-c2cc(C[C@@H]3C[C@H](NC(=O)c4ccccc4)C3(C)C)no2)cc1	?	?	i	?
O=C(NCCC1CCN(C(=O)Nc2ccccc2)CC1)c1ccc(F)cc1	-5%	-14%	?	2%
Cn1ncc2c(C(=O)NCc3ccc(C(F)(F)F)cc3)cc(-c3cccc(F)c3)nc21	45µM*	.	.	?
FC(F)(F)Oc1ccc(CNC2(Cc3cc(-c4ccccn4)on3)COC2)cc1	-22%[138 µM]	-2%[70.6 µM]	i	?
CC(=O)N1CC2(CCCN(CC3CC3)C2)Cc2ccccc21 (stereo unspecified)	i	.	.	i
Cc1ccc([S+](=O)([O-])N2CCN(C(=O)c3nc4cccnc4n(C4CC4)c3=O)CC2)cc1	-20%	.	.	-5%
CN1CCOc2c(C(=O)NCc3cccnc3)cc(-c3cccc4[nH]ccc34)cc21	?	2%[70.6 µM]	i	?
CCN(CC)C(=O)CCc1c(C)nn(-c2cccc(C)c2)c1Oc1ccc(F)cc1F	35µM*	-27%	i	25µM*
COc1ccc(-c2cc(N3CCCC(NC(=O)c4cccc(C#N)c4)C3)n[nH]2)cc1 (stereo unspecified)	?	-16%	20µM*	?
COc1ccc(Cl)cc1-c1ncc2c(n1)OCCN(c1ccccc1)C2=O	40µM*	5%[70.6 µM]	?	4%[172 µM]
O=C(C1CCN(c2nc(-c3ccccc3)nc3c2CCC3)CC1)N1CCNCC1	?	10%	i	?
CCOc1ccccc1C(=O)N1CCC2(CC1)CN(c1ncccn1)CC2CO (stereo unspecified)	-20%	-6%	i	-5%
COC(=O)[C@@H]1Cc2c([nH]c3ccccc23)[C@@H]2C[C@@H](NCCNC(C)=O)C[C@@H](c3ccc(F)c(F)c3)N12	32µM*	5%	i	32µM*
CN(CC1CCCN(CCc2ccc(Cl)cc2)C1)C(=O)c1ccc(-n2cnnn2)cc1 (stereo unspecified)	?	-1%	i	-19%

Source: PubChem BioAssay (National Center for Advancing Translational Sciences (NCATS))
